CHO-K1 Ca PAM = nonselective calcium activators in parental CHO-K1 cells, primary screen, counter-screen for M1 PAM project, cell-based, Fluo-8 calcium fluorescence, full deck, 1536-well; activation, % at 3 µM; ATP EC20; 0% at ATP EC20, 100% at ATP max; actives 0.02% (n = 360,000);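 active = activation above the run cutoff, the mean activation of all test compounds plus 3 SD, cut at about 40% in these data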;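 also: peak over basal fluorescence ratio in a 140 s read after ATP addition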
CHRM1 agonist = human M1 muscarinic receptor agonists, primary screen, Fluo-8 calcium fluorescence, CHO-K1 cells, HTS. Muscarinic acetylcholine receptor M1 (Homo sapiens), P11229. actives 0.33% (n = 360,000). CHO-K1 hM1, agonist mode; 0% DMSO, 100% acetylcholine EC100. activation, % at 3 µM. AID 588814, 2011;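 active = activation above the run's mean compound activation plus 3 SD, cut at about 16% in these data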;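 also: peak over basal fluorescence ratio within a 140 s kinetic read after compound addition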
M1 PAM = human M1 muscarinic receptor positive allosteric modulators, primary screen, CHO-K1 cells, Fluo-8 calcium fluorescence, 1536-well; Muscarinic acetylcholine receptor M1 (Homo sapiens), P11229; CHO-K1 hM1, ACh EC20; 0% = ACh EC20, 100% = maximal ACh; activation, % at 3 µM; actives 0.088% (n = 360,000); AID 588819, 2011; in the data active = activation above about 19%, passing the limit was not always enough
CHRM1 antagonist = human M1 muscarinic receptor antagonists, primary screen, CHO-K1 cells, Fluo-8 calcium fluorescence, 1536-well | Muscarinic acetylcholine receptor M1 (Homo sapiens), P11229 | CHO-K1 hM1, ACh EC80 antagonist | inhibition, % at 3 µM | actives 1.3% (n = 360,000);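 active = percent inhibition above its own plate's cutoff, namely the mean of that plate's compound wells plus 3 SD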;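 also: peak over basal fluorescence ratio during 140 s after agonist addition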
CHO-K1 Ca ag = counter-screen for M1 agonists: effect in parental CHO-K1 cells; Fluo-8 calcium fluorescence; scaled to maximal ATP response, vehicle zero; actives 0.48% (n = 360,000); activation, % at 3 µM; in the data active = activation above about 15%;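 also: untransfected CHO-K1 host cells lacking M1 receptor as counterscreen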
CHO-K1 Ca antag = M1 antagonist counterscreen hit in parental CHO-K1 cells. ATP-induced calcium, Fluo-8 fluorescence. inhibition, % at 3 µM. actives 0.6% (n = 360,000);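 active = inhibition above a per-plate cutoff, the plate's mean sample inhibition plus 3 SD, cut at about 24% in these data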
Large screens that a line does not name were inactive. A selection: hits, their analogues and other compounds. The true share with any hit is near 2.3%.

Clc1ccc(OCCN2CCN(c3ncnc4sccc34)CC2)cc1	CHRM1 antagonist 25.3, CHO-K1 Ca antag 33.5
CC1=NN(c2ccccc2)C(=O)C1CCC#N (stereo not drawn)	none
CCN(CC)S(=O)(=O)c1ccc(NC(=O)Nc2cccc(C(F)(F)F)c2)cc1	CHRM1 antagonist 29.6, CHO-K1 Ca antag 27.8
CCOC(=O)C1CCCN(Cc2nc(N)nc(Nc3ccc(Cl)cc3)n2)C1 (stereo not drawn)	CHRM1 agonist 37
CC(Oc1ccc(C(=O)c2ccccc2)cc1)C(=O)Nc1ccc(S(N)(=O)=O)cc1 (stereo not drawn)	CHO-K1 Ca ag 17.5
O=C1C2CCCN2C(c2cccs2)N1c1ccc(F)cc1 (stereo not drawn)	none
O=C(O)CCn1c(SCCc2ccccc2)nc2ccccc21	none
CN(C)CCC(c1ccccc1)c1ccccn1 (stereo not drawn)	none

High-throughput results: PubChem, The Scripps Research Institute Molecular Screening Center
